# From PubChem BioAssay
# TDP1 cell CPT: growth inhibition of DT40 Tdp1-/-;hTDP1 cells with camptothecin (screen for TDP1 inhibitors). actives 12% (n = 420,000). Potency, µM (doses to about 46.2 µM), without a hit: at the highest dose activity change, negative = growth inhibition, hits mostly inhibitors. AID 686979. chicken DT40 Tdp1-/-;hTDP1 cells + 20 nM CPT, ATP luminescence, 48 h; further: potency means the concentration at half of the fitted maximal effect; on the % scale 0 is the no-effect control and ±100 the full control effect; nearly all actives have a fitted effect of over 55% in size
#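 Chicken DT40 Tdp1-/- cells stably complemented with human TDP1 were seeded at 400 cells/well in medium containing 20 nM camptothecin, exposed to pin-transferred compounds, and grown at 37 °C for at least 48 hr. Viability was read as ATP luminescence.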
# D3 antag: antagonists of human D3 dopamine receptor; P35462; D3R cells, DiscoveRx beta-arrestin luminescence, antagonist mode; hits give low values; max response, negative = inhibition, %; actives 2.5% (n = 360,000); in the data active means max response below about -50%; inconclusive means no clear call, values can overlap the other calls; further: on the % scale 0 is the no-effect control and ±100 the full control effect
# Target sequence (P35462 whole entry, looked up): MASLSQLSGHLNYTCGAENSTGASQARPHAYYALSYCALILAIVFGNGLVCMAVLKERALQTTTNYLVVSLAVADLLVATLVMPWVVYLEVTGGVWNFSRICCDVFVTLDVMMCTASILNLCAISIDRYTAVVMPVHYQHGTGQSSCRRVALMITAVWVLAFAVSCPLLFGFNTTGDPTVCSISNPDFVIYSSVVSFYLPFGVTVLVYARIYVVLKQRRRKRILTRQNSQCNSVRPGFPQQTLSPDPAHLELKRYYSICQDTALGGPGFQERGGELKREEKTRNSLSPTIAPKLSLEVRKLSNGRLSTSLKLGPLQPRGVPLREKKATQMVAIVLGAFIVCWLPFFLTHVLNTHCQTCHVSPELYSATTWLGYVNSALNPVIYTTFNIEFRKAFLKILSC
#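 Cells plated overnight at 1500 cells/well, then exposed to library compounds with dopamine controls for 90 minutes at 37 degrees C. DiscoveRx reagent added for 30–60 minutes at room temperature; luminescence read, quantitative HTS format.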
# D3 ag: activates the human D3 dopamine receptor; P35462; max activation, %; actives 0.58% (n = 410,000); D3R DiscoveRx beta-arrestin cells, luminescence, 90 min; in the data active means max activation above about 30%; further: 0% is about no effect
#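 Cells at 1500/well, incubated overnight, then treated with pinned compounds (dopamine as control) for 90 min at 37 degrees C. DiscoveRx reagent added for 30 - 60 minutes at room temperature; luminescence read.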
# ClpP mod: qHTS Assay for Activators of ClpP | ATP-dependent Clp protease proteolytic subunit (Bacillus subtilis (strain 168)), P80244 | purified B. subtilis ClpP, FRET peptide cleavage, 20 min | Potency, µM (series often up to 57.5 µM), without a hit: top-dose activity change, negative = active | actives 1.9% (n = 340,000) | AID 651965, 2013; active means well fitted falling curve with a large enough effect; inconclusive means small, poorly fitted or top-dose-only effect; inactive means no such curve, though single readings can be large or run the other way; further: potency means the concentration at half of the fitted maximal effect; the source files actives as falling curves though it sought activators and does not explain the sign; nearly all actives have a fitted effect of over 65% in size
# Target sequence (P80244 whole entry, looked up): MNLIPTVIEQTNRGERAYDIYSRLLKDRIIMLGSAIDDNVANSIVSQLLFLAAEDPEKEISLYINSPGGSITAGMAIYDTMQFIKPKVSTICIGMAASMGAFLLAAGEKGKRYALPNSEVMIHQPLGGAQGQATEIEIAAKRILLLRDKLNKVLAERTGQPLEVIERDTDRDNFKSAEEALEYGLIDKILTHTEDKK
#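 FRET quenching reversal measured ClpP activation: 10 microg/mL B. subtilis ClpP at pH 8 with the FRET-FV decapeptide, read at 430 nm after 320 nm excitation. The 20-min minus 0-min signal was scaled between DMSO/no-enzyme wells and ADEP (5.8 microM final).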
# DT40 TDP1 no CPT: qHTS for Inhibitors of human tyrosyl-DNA phosphodiesterase 1 (TDP1): qHTS in cells in absence of CPT. DT40 Tdp1-/- hTDP1 cells, no CPT, ATP luminescence, 48 h. Potency, µM (doses to about 46.2 µM), inactives show at the highest dose activity change, negative = growth inhibition, actives largely listed as inhibitors. actives 15% (n = 420,000). AID 686978, 2013; further: potency means the concentration at half of the fitted maximal effect; on the % scale 0 is the no-effect control and ±100 the full control effect; nearly all actives have a fitted effect of over 55% in size
#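 A cellular qHTS used chicken DT40 cells lacking endogenous Tdp1 but carrying stably transfected human TDP1. Compounds were applied without camptothecin, and cell growth kinetics were judged by ATP-dependent luminescence after ≥48 hr.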
# IL1B secr inh: inhibitors of inflammasome signaling (IL-1 beta secretion) | activity change, % at 57.5 µM | actives 4.7% (n = 360,000) | AID 743279 | THP-1 LPS/ATP IL-1B secretion, AlphaLISA, 16 h; hits give low values; in the data active means activity change below about -50%; inconclusive means mostly about -30% to -49%; further: on the % scale 0 is the no-effect control and ±100 the full control effect
#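 Secreted IL-1B measured by AlphaLISA bead assay after 16 h compound exposure of THP-1 cells; compounds (final up to 57.5 uM) added 1 h before LPS (250 ng/mL) and ATP (1.25 mM) stimulation; lower signal means less secretion.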
# * = called active by the depositor; ? = inconclusive; · = not tested or not shown; [ ] = another dose, or the depositor's remark. Most compounds without a hit are left out; they make up all but 21% or so of the library. Unless noted, the call rests on the fitted dose curve; in most records, active means well fitted inhibition curve with a large enough effect; inconclusive means small, poorly fitted or top-dose-only effect; inactive means flat fitted curve, though single readings scatter.
SMILES,TDP1 cell CPT,D3 antag,D3 ag,ClpP mod,DT40 TDP1 no CPT,IL1B secr inh
COc1ccc(/C=C/c2c([N+](=O)[O-])c(=O)n(C)c(=O)n2C)cc1,0%,-4,-9,·,-3%,-13
CCCC(Oc1ccc(Br)cc1)c1nc2c3cc(OC)c(OC)cc3nc(=S)n2[nH]1 (stereo unspecified),?,21,8,-2%,?,4
COc1ccc(CCNS(=O)(=O)c2ccc(Cl)cc2)cc1OC,-28%,-16,-13,0%,-10%,0
CC(CC(=O)Nc1ccc2c(c1)c(=O)n(C)n2-c1ccccc1)c1ccccc1 (stereo unspecified),5.2µM*,-78*,-18,4%,5.2µM*,73
COC(=O)c1c(NC(=O)C2CC2)sc2c1CCCC2,-12%,50,17,-25%,-25%,8
COc1ccc(Cc2noc(CN3CCN(C4CCc5ccccc5C4)CC3)n2)cc1OC (stereo unspecified),?,?,-13,·,21µM*,-18
Cc1ccc(Sc2cc(C(=O)NCCCN(C)C)c3ccccc3n2)cc1,-11%,27,-4,·,?,-69*
CCc1ccccc1Nc1cc(C(=O)NCCc2ccccc2)c2ccccc2n1,?,·,-12,?,?,·
Cc1cc(C)cc(NC(=O)CN2C(=O)COc3ccc(S(=O)(=O)Nc4ccccc4)cc32)c1,-24%,·,-16,2%,-19%,·
Cc1cccc(NC(=O)C2C(c3ccccc3)C2(Cl)Cl)c1 (stereo unspecified),?,?,-6,-2%,13µM*,0
O=C1CC(N2CCN(C/C=C/c3ccccc3)CC2)C(=O)N1Cc1cccs1 (stereo unspecified),13%,-63*,-8,-1%,-9%,-1
CCc1ccc(NC(=O)CSc2nc3ccccc3nc2Cc2ccccc2OC)cc1,0%,·,-19,2%,?,·
Cc1ccc(-c2csc(NC(=O)CSc3nc4ccccc4[nH]3)n2)cc1,21µM*,3,21,1%,23µM*,-13
CCC(C)NC(=O)CN1C(=O)c2cccnc2Sc2ccccc21 (stereo unspecified),?,·,-13,0%,6%,·
CCOC(=O)N1CCC(NC(=O)c2cc3c(=O)n(C)c4ccccc4c3n2C)CC1,21µM*,16,-2,4%,?,-5
O=C(COC(=O)c1cc(=O)[nH]c2ccccc12)NCc1ccccc1,4%,-1,-3,-11%,15%,34
COc1ccc2c(c1)OC[C@H]1c3cc4c(cc3O[C@@H]21)OCO4,-31%[9.04 µM],·,·,·,-15%[9.04 µM],·
COc1ccc(-c2cccc3c2NC(=O)C3=O)cc1OC,18µM*,-16,-45,27%,15µM*,38
Cc1cc2c(c(C)c1CCO)C(=O)[C@H](C)C2,-13%,-50*,0,2%,?,-8
COc1ccc(S(=O)(=O)NCC2CCCN(Cc3ccc(OC)cc3F)C2)cc1 (stereo unspecified),21%,4,-14,·,-18%,-15
O=S(=O)(NCCCCNS(=O)(=O)c1cccc2cccnc12)c1cccc2cccnc12,3%,·,·,0%,-22%,·
CC(C)(C)n1nnnc1C(c1ccccc1OC(F)(F)F)N1CCN(C/C=C/c2ccccc2)CC1 (stereo unspecified),21µM*,-24,-17,3%,15µM*,-3
O=C(N/N=C/c1cccs1)c1ccc2ccccc2c1,15µM*,-4,0,-5%,21µM*,-19
COc1ccc(CNC(=O)CSc2ncc3c(n2)-c2cc(Cl)ccc2N(Cc2ccccc2)S3(=O)=O)cc1OC,15µM*,·,-2,31%,12µM*,·
CC(C)C(=O)Nc1nnc(-c2ccccc2)o1,-17%,8,12,-12%,-20%,5
SMILES,TDP1 cell CPT,D3 antag,D3 ag,ClpP mod,DT40 TDP1 no CPT,IL1B secr inh
CCOc1cc(/C=N/N=C(\N)c2nonc2N)cc(Br)c1OCc1cccc2ccccc12,23µM*,13,6,1%,13µM*,3
O=C(Nc1nc2ccccc2n1Cc1ccccc1)c1ccco1,21µM*,20,-7,-15%,21µM*,-12
O=S(=O)(NCc1c(Cl)cccc1Oc1ccccc1)c1ccc(F)cc1,?,61,0,4%,?,34
CC1=C(c2ccc(F)cc2)S(=O)(=O)NC1=NCc1ccccc1F,?,·,-11,1%,?,·
CC1=C(C(=O)N(C(C)C)C(C)C)CC(CC(=O)NC(c2ccccc2)c2ccccc2)C(=O)N1CCC1=CCCCC1 (stereo unspecified),26µM*,-13,-3,2%,18µM*,?
Cc1ccc(OCCCCN2CCc3ccccc3C2)c(C)c1,?,-106*,-31,·,?,?
CCOc1ccccc1NC(=O)C(NCCN(C)C)c1ccccc1 (stereo unspecified),4%,0,-1,·,-4%,0
O=C(CCCSc1ccccc1)Nc1ccc(Cl)c(S(=O)(=O)N2CCOCC2)c1,16µM*,33,-1,0%,18µM*,-3
COCCCNC(=O)c1ccc(-n2c(-c3ccccc3)cc3c2CCC(C)C3)cc1 (stereo unspecified),?,·,-12,-17%,16µM*,·
CCC(=O)c1ccc(N2CCN(C(=O)c3cccs3)CC2)c(F)c1,?,1,2,-4%,21µM*,7
COc1ccccc1C(=O)NCCC(=O)Nc1nc2ccccc2[nH]1,3%,-18,-6,·,?,?
CCCNC(=O)C1(C)CCCN(Cc2ccccc2-c2ccccc2)C1 (stereo unspecified),?,4,5,1%,?,23
CN(C)C(CNC(=O)c1cc(-c2ccco2)nc2ccccc12)c1ccccc1 (stereo unspecified),-4%,-24,-10,·,-30%,15
CC(=O)Nc1ccc(S(=O)(=O)Nc2nnc(CC(C)(C)C)s2)cc1,-30%,-5,-7,0%,-28%,-7
COc1ccc(C(=O)N2CCN(c3ccccc3OC)CC2)cc1,-1%,5,-1,0%,-1%,7
